# Assay results taken from PubChem BioAssay (NCI).
# The panel holds about 83,000 compounds, 20% with a hit somewhere; the sample as a whole holds those more often.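 A percent growth of 40 corresponds to 60% growth inhibition; 0 means no net growth; -100 means all cells died. Active threshold: below 10.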 Active and inactive are the calls of the source.
# Tested on: NCI/ADR-RES ovarian
# Assay: NCI-60 one-dose screen, 48 h (100 = growth as untreated, 0 = no growth, -100 = all killed)
# Settings: 10 µM unless noted
row,SMILES,growth
1,CCOC(=O)/C(C#N)=C\c1c[nH]c2ccccc12,88.5% (inactive)
2,CC(=O)N(C)N=Nc1ccc(C)cc1,99.1% (inactive)
3,O=c1n(CC2CO2)c(=O)n(CC2CO2)n1CC1CO1 (centres undefined),65.5% (inactive)
4,Cc1ccc(N2C(=O)c3cccc4c(N)c(S(=O)(=O)O)cc(c34)C2=O)cc1,103% (inactive)
5,S=C=Nc1ccc2ccccc2c1,102% (inactive)
6,Oc1cccnc1CN1CCCC1,108% (inactive)
7,O=C1C=C(c2ccccc2)C(O)(c2ccccc2)C1 (centres undefined),104% (inactive)
8,Cc1cc(C)cc(OCC(=O)O)c1,105% (inactive)
9,Cc1cccc(C)c1NC(=S)/N=C\c1c(O)[nH]c(=O)[nH]c1=O,108% (inactive)
10,NNC(=O)N/N=C1\C(=O)N(c2nccs2)C(=O)C(=O)C1c1nc2ccccc2s1 (centres undefined),103% (inactive)
11,O=C1Nc2ccccc2/C1=C\c1ccccc1O,84.9% (inactive)
12,CN(C)c1ccc2c(N(C)C)cc(N(C)C)nc2c1,77% (inactive)
13,O=S(Cc1ccccc1)/C(=C/NC(=S)Nc1cc(Cl)ccc1Cl)c1ccccc1 (centres undefined),105% (inactive)
14,CCNC(=O)OCCc1c2ccccc2nc2ccccc12,119% (inactive)
15,CCCCn1cnc2c(=O)[nH]cnc21,113% (inactive)
16,Cc1cc(CC(=O)NCCO)n(CCO)c(=O)c1,106% (inactive)

row,SMILES,growth
1,CCCCCCCCCCC(=O)CCCCCCCCCC,100% (inactive)
2,NC(=S)c1c(N)n(C2OC(CO)C(O)C2O)c2ncnc(N)c12 (centres undefined),-1.77% (active)
3,NC(=S)N/N=C/c1ccc(OC(=O)COc2ccccc2)cn1,26.8% (inactive)
4,CCOC(=O)CNC(=O)Sc1ccc(C(C)(C)C)cc1,102% (inactive)
5,c1ccc(Nc2ccccn2)nc1,112% (inactive)
6,C[n+]1c(/C=C\C=C\N2CCCCC2)sc2ccccc21,62.5% (inactive)
7,CCC(=O)C1C(=O)c2ccccc2C1=O,106% (inactive)
8,Cc1cc(NC(=O)c2ccccc2)c(Cl)cc1N,102% (inactive)
9,O=C1C=C[C@H](O)[C@@]2(CO)O[C@@H]12,86.3% (inactive)
10,Oc1cc(O)c2c(c1)O[C@H](c1ccc(O)c(O)c1)[C@@H](O)C2,101% (inactive)
11,C(=C\c1ccncc1)/c1ccncc1,98% (inactive)
12,NC(CCl)=NCC12CC3CC(CC(C3)C1)C2,3.54% (active)
13,COC1=C(OC)C(=O)C(SC/C=C(\C)CCCC(C)CCCC(C)CCCC(C)C)=CC1=O (centres undefined),11.6% (inactive)
14,N#C/C(=C\c1ccc(C#N)cc1)C(=O)c1ccccc1,98.7% (inactive)
15,CN1CCCN(C(c2ccccc2)c2ccc(Cl)cc2)CC1 (centres undefined),94% (inactive)

# Tested on: T-47D breast
# Assay: as above
# Settings: 10 µM unless noted
row,SMILES,growth
1,CCOC(=O)/C(C#N)=C\c1c[nH]c2ccccc12,86.5% (inactive)
2,CC(=O)N(C)N=Nc1ccc(C)cc1,102% (inactive)
3,COc1cc(C(=O)N2CCN(c3ccccc3)CC2)c2ccccc2n1,51.1% (inactive)
4,CCOC(=O)c1ccc(NC(=O)Nc2nccs2)cc1,57.3% (inactive)
5,O=c1n(CC2CO2)c(=O)n(CC2CO2)n1CC1CO1 (centres undefined),52.4% (inactive)
6,CCCCCCCCCCCCSC1=C(Cl)C(=O)C(OC)=C(OC)C1=O,14.1% (inactive)
7,Cc1ccc(N2C(=O)c3cccc4c(N)c(S(=O)(=O)O)cc(c34)C2=O)cc1,112% (inactive)
8,S=C=Nc1ccc2ccccc2c1,108% (inactive)
9,Oc1cccnc1CN1CCCC1,95.2% (inactive)
10,O=C1C=C(c2ccccc2)C(O)(c2ccccc2)C1 (centres undefined),90.6% (inactive)
11,Cc1cc(C)cc(OCC(=O)O)c1,96.6% (inactive)
12,Cc1cccc(C)c1NC(=S)/N=C\c1c(O)[nH]c(=O)[nH]c1=O,104% (inactive)
13,NNC(=O)N/N=C1\C(=O)N(c2nccs2)C(=O)C(=O)C1c1nc2ccccc2s1 (centres undefined),77.1% (inactive)
14,O=[N+]([O-])c1c(O)c(CNCCCO)cc(CNCCCO)c1O,113% (inactive)
15,O=C1Nc2ccccc2/C1=C\c1ccccc1O,71.9% (inactive)
16,CN(C)c1ccc2c(N(C)C)cc(N(C)C)nc2c1,56% (inactive)
17,Cc1cccc(-[n+]2noc(N)n2)c1,59% (inactive)
18,O=S(Cc1ccccc1)/C(=C/NC(=S)Nc1cc(Cl)ccc1Cl)c1ccccc1 (centres undefined),104% (inactive)
19,CCNC(=O)OCCc1c2ccccc2nc2ccccc12,109% (inactive)

row,SMILES,growth
1,CCCCn1cnc2c(=O)[nH]cnc21,97.8% (inactive)
2,Cc1cc(CC(=O)NCCO)n(CCO)c(=O)c1,84.1% (inactive)
3,CCCCCCCCCCC(=O)CCCCCCCCCC,92.3% (inactive)
4,NC(=S)c1c(N)n(C2OC(CO)C(O)C2O)c2ncnc(N)c12 (centres undefined),-48.2% (active)
5,NC(=S)N/N=C/c1ccc(OC(=O)COc2ccccc2)cn1,41.5% (inactive)
6,CCOC(=O)CNC(=O)Sc1ccc(C(C)(C)C)cc1,88.4% (inactive)
7,c1ccc(Nc2ccccn2)nc1,84.6% (inactive)
8,C[n+]1c(/C=C\C=C\N2CCCCC2)sc2ccccc21,5.32% (active)
9,CCC(=O)C1C(=O)c2ccccc2C1=O,113% (inactive)
10,Cc1cc(NC(=O)c2ccccc2)c(Cl)cc1N,98% (inactive)
11,O=C1C=C[C@H](O)[C@@]2(CO)O[C@@H]12,94.2% (inactive)
12,Oc1cc(O)c2c(c1)O[C@H](c1ccc(O)c(O)c1)[C@@H](O)C2,104% (inactive)
13,C(=C\c1ccncc1)/c1ccncc1,129% (inactive)
14,CCOC(=O)c1cc(C)[nH]c(=O)c1C#N,107% (inactive)
15,NC(CCl)=NCC12CC3CC(CC(C3)C1)C2,15.7% (inactive)
16,COC1=C(OC)C(=O)C(SC/C=C(\C)CCCC(C)CCCC(C)CCCC(C)C)=CC1=O (centres undefined),12.5% (inactive)
17,COc1ccc(Br)c2c1C(=O)CC2,133% (inactive)
18,N#C/C(=C\c1ccc(C#N)cc1)C(=O)c1ccccc1,65.4% (inactive)
19,CN1CCCN(C(c2ccccc2)c2ccc(Cl)cc2)CC1 (centres undefined),87.1% (inactive)
